Rev-erbA mod: modulates human Rev-erb alpha binding to DNA. AID 1259318. actives 0.79% (n = 370,000). activity, % at 10 µM. Rev-erbα–FITC-DNA binding, fluorescence polarization, 90 min;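 active means activity above about 14%, limit read from the data; passing the limit was not always enough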
PG9 Ab binder: small molecules binding HIV-1 gp120 antibody PG9 | inhibition, % at 6.7 µM | actives 0.43% (n = 360,000) | TR-FRET gp120-PG9 antibody binding; in the data active means inhibition above about 8.5%
EP2 modulator: EP2 receptor (human) modulation | actives 0.83% (n = 260,000) | EP2-expressing cells, cAMP HTRF FRET, PGE2 co-stimulation | induction, % at 25 µM | P43116;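 active means compounds whose cAMP rise, as percent of the full-agonist control response, exceeds 60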;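 further: rat C6 glioma line stably carrying human EP2 under a CMV promoter; the protocol text gives 20 µM as final concentration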
Target sequence (P43116 whole entry, looked up): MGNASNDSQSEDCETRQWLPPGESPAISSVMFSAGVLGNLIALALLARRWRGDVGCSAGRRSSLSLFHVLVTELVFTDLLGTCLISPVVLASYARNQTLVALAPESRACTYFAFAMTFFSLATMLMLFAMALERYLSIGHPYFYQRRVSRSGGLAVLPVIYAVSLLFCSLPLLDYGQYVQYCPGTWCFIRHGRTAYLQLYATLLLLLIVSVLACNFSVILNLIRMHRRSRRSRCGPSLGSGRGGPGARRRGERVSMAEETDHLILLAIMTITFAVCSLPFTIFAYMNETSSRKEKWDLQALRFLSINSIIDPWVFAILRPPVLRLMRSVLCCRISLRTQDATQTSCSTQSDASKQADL
RAM inhibit: yeast RAM network inhibition | S. cerevisiae dse1pr::URA3 reporter, 5-FOA growth OD615, 2 d; analog-sensitive cbk1-as2 kinase mutant strain | inhibition, % at 50 µM | actives 1.8% (n = 190,000);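 active means inhibition above a set limit, 3 SD over mean compound inhibition, cut at about 8.4% in these data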;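 further: inhibition rescues growth on 5-FOA so higher OD means more RAM inhibition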
PGE2 EP2 inh: EP2 receptor (human) inhibition. C6 glioma cells expressing human EP2, cAMP TR-FRET; cells stimulated with saturating PGE2. inhibition, % at 25 µM. actives 0.52% (n = 260,000). AID 1422;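 active means percent inhibition above 40 after rounding to a whole number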;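 further: rat C6 glioma host cells with rolipram phosphodiesterase inhibitor present; the protocol text gives 20 µM as final concentration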
SKN-1 inh: inhibitors of C. elegans SKN-1. actives 0.49% (n = 360,000). AID 624304. C. elegans VP596 Pgst-4::GFP/RFP ratio, acrylamide-induced, 24 h. inhibition, % at 21.8 µM;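 active means interference check ratio from 0.5 to 1.5 plus GFP to RFP signal ratio inhibition reaching or exceeding a fixed threshold, cut at about 30% in these data, passing the limit was not always enough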
Of the large screens only hits and unclear results are named; the others gave an inactive call; ! = not active in a repeat. Shown are actives, neighbours in structure and some others; about 2.9% of the full set was active somewhere.

OC(CN1CCC2(CC1)CC(O)c1cc(Cl)ccc1O2)c1ccccc1 (configuration not stated)	none (no result: Rev-erbA mod, PG9 Ab binder, RAM inhibit, SKN-1 inh)
Cc1ccc(OCCOC(=O)c2sc(=S)n(C)c2C)cc1	none
COc1ccc(-c2ccc(CN(CCN3CCOCC3)Cc3cccnc3)cc2)cc1	none (no result: Rev-erbA mod, PG9 Ab binder, RAM inhibit, SKN-1 inh)
O=S(=O)(Nc1ccc(C(F)(F)F)cc1)c1cnc[nH]1	SKN-1 inh 38.4
O=C(O)c1ccccc1SCC(=O)N1c2ccccc2Sc2ccccc21	RAM inhibit 11
Fc1ccccc1-c1nc(-c2ccncc2)no1	SKN-1 inh 46.0 (no result: EP2 modulator, RAM inhibit, PGE2 EP2 inh)
COCC(=O)OCc1cc2cccc(C)c2[nH]c1=O	none (no result: RAM inhibit)
CCC(c1nnnn1C(C)(C)C)N(CCc1cccc(C)c1)Cc1cc2cccc(C)c2[nH]c1=O (configuration not stated)	none (no result: Rev-erbA mod, PG9 Ab binder, RAM inhibit, SKN-1 inh)
CCOC(=O)/C(C#N)=C\c1cn(C)c2ccccc12	none
CNc1ncc(CN(Cc2ccccc2F)C2CC(C)(C)NC(C)(C)C2)cn1	none (no result: Rev-erbA mod, PG9 Ab binder, RAM inhibit, SKN-1 inh)
Nc1cc(-c2cccs2)nn(Cc2ccccc2Cl)c1=O	none (no result: Rev-erbA mod, PG9 Ab binder, RAM inhibit, SKN-1 inh)
CCc1ccc(C2C(C#N)=C(N)Oc3n[nH]c(C(C)C)c32)cc1 (configuration not stated)	none (no result: Rev-erbA mod, PG9 Ab binder, RAM inhibit, SKN-1 inh)
COc1ccc2c(CN3CCC(NC(C)=O)(c4ccccc4F)CC3)cn(C)c2c1	none (no result: Rev-erbA mod, PG9 Ab binder, RAM inhibit, SKN-1 inh)
CNC(=O)c1c(NC(=O)c2ccc(N3C(=O)CCC3=O)cc2)sc2c1CCC(C)C2 (configuration not stated)	SKN-1 inh 41 (no result: EP2 modulator, RAM inhibit, PGE2 EP2 inh)
O=C(NC1CCCCC1)N(CCc1ccccc1)Cc1cc2cc3c(cc2[nH]c1=O)OCO3	none (no result: Rev-erbA mod, PG9 Ab binder, RAM inhibit, SKN-1 inh)
COc1cc2c(cc1NC(=O)C(C)N1CCN(S(=O)(=O)c3ccc(C)c(C)c3)CC1)oc1ccccc12 (configuration not stated)	none
COC(=O)c1cc2occc2n1Cc1c(F)cccc1Cl	EP2 modulator 64 (no result: Rev-erbA mod, PG9 Ab binder, SKN-1 inh)
COc1ccc(C2(C(=O)NCc3nc(-c4ccncc4)n[nH]3)CC2)cc1	none (no result: Rev-erbA mod, PG9 Ab binder, RAM inhibit, SKN-1 inh)
c1ccc(-c2ccc(C(c3ccccc3)n3ccnc3)cc2)cc1 (configuration not stated)	none
CCCSc1nc2sc3c(c2c(=O)n1C)CCCC3	EP2 modulator 65.1 (no result: Rev-erbA mod, PG9 Ab binder, RAM inhibit, SKN-1 inh)
Cc1ccccc1-c1nc(-c2ccc(Br)o2)no1	SKN-1 inh 46.1 (no result: EP2 modulator, RAM inhibit, PGE2 EP2 inh)
CCn1nnc(NC(=O)c2cccc(C)c2OC)n1	none (no result: Rev-erbA mod, PG9 Ab binder, RAM inhibit, SKN-1 inh)
COc1ccccc1-c1cc(C(=O)N2CCN(c3ccc(F)cc3)CC2)no1	RAM inhibit 9.4
COc1cccc(C(=O)NCc2ccc3c(c2)cc(C)n3C)c1	RAM inhibit 10.1
COc1cc(OC)cc(C(=O)NC(=S)NCCc2ccccc2)c1	RAM inhibit 10.4
O=C(Nc1nc2ccc(F)cc2s1)c1ccccc1Cl	none (no result: Rev-erbA mod, PG9 Ab binder, RAM inhibit, SKN-1 inh)
C=CCn1c(SCC(=O)c2ccc(Cl)cc2)nc2sc3c(c2c1=O)CCC3	none (no result: Rev-erbA mod, PG9 Ab binder, RAM inhibit, SKN-1 inh)
O=C(O)c1nn(-c2ccccc2)nc1-c1nn(-c2ccccc2)nc1C(=O)O	RAM inhibit 8.9
C=CCc1c(C)nc2cc(-c3ccc(C)cc3)[nH]n2c1=O	none (no result: EP2 modulator, RAM inhibit, PGE2 EP2 inh)
Cc1cc2cc(C(c3nnnn3CCc3ccccc3)N3c4ccccc4CC3C)c(=O)[nH]c2cc1C (configuration not stated)	none (no result: Rev-erbA mod, PG9 Ab binder, RAM inhibit, SKN-1 inh)
Cc1ccc2cc(CN(Cc3ccccc3Cl)C(=O)c3cnccn3)c(=O)[nH]c2c1	none (no result: Rev-erbA mod, PG9 Ab binder, RAM inhibit, SKN-1 inh)
Cc1ccc(-c2nnc(N3CCN(C(=O)c4ccco4)CC3)c3ccccc23)cc1	none
CC(C)COC(=O)C(C)Nc1n[nH]c(=S)[nH]c1=O (configuration not stated)	PGE2 EP2 inh 47.4
COc1cccc(C2(NC(=O)Cn3c(C)nc4ccccc43)CCCC2)c1	none (no result: Rev-erbA mod, PG9 Ab binder, RAM inhibit, SKN-1 inh)
CCN1CCOC(CC(=O)Nc2cccc(C)c2)C1=O (configuration not stated)	EP2 modulator 69 (no result: Rev-erbA mod, PG9 Ab binder, RAM inhibit, SKN-1 inh)
COc1ccc(-c2csc(NC(=O)CSc3nc4ccccc4c(=O)[nH]3)n2)cc1	none (no result: EP2 modulator, RAM inhibit, PGE2 EP2 inh)
O=C(c1ccccc1)C(O)(Cc1ccccc1)c1ccccc1 (configuration not stated)	none (no result: EP2 modulator, RAM inhibit, PGE2 EP2 inh)
CCN(CC)S(=O)(=O)c1ccc2oc(SCC(=O)NC3CC3)nc2c1	none (no result: EP2 modulator, RAM inhibit, PGE2 EP2 inh)
Cc1cc(-c2cc(N)c(=O)n(C(C)C(=O)N3CCc4ccccc43)n2)c(C)o1 (configuration not stated)	none (no result: Rev-erbA mod, PG9 Ab binder, RAM inhibit, SKN-1 inh)
O=S(=O)(Nc1cccc(-c2nc3cccnc3s2)c1)c1ccc2c(c1)OCCO2	none
O=C(c1ccco1)N1CCC(Cn2nc(-c3ccco3)ccc2=O)CC1	none (no result: Rev-erbA mod, PG9 Ab binder, RAM inhibit, PGE2 EP2 inh, SKN-1 inh)
COc1ccc(C(=O)NCc2ccc3c(c2)OCO3)cc1S(=O)(=O)NCc1ccc(Cl)cc1	none
CN(C)C(=O)c1cccc(-c2cnc3c(NC=O)cc(-c4ccc(N(C)C)cc4)cn23)c1	SKN-1 inh 36 (no result: EP2 modulator, RAM inhibit, PGE2 EP2 inh)
CCc1ccc2[nH]c(=O)c(CN(Cc3cccs3)C(c3nnnn3C3CCCC3)C(C)C)cc2c1 (configuration not stated)	EP2 modulator 63 (no result: Rev-erbA mod, PG9 Ab binder, RAM inhibit, SKN-1 inh)
COC(=O)CSc1cc(SCC(=O)OC)c(C#N)c(SCC(=O)OC)c1	PGE2 EP2 inh 55
CC1=CC(C)(C)n2c(O)c(N=N)c3c(C)ccc1c32	EP2 modulator 82 (no result: RAM inhibit)
Cc1ccc(S(=O)(=O)N2CCSC2)cc1C	PGE2 EP2 inh 109!
Cn1cccc1-c1nc2ccc(NC(=O)c3cccs3)cc2[nH]1	PGE2 EP2 inh 48
CN(C)C[C@H]1CCC2=C(C1=O)C(c1ccc(Cl)c(Cl)c1)C1=C(CC[C@H](CN(C)C)C1=O)O2	PGE2 EP2 inh 55 (no result: Rev-erbA mod, PG9 Ab binder, RAM inhibit, SKN-1 inh)
COc1ccc2cc(CN(Cc3cccs3)C(c3nnnn3C3CCCC3)C(C)C)c(=O)[nH]c2c1 (configuration not stated)	EP2 modulator 69 (no result: Rev-erbA mod, PG9 Ab binder, RAM inhibit, SKN-1 inh)
CN(C(=O)Cn1c(=O)n(Cc2ccco2)c2ncccc21)C1CCCCC1	none (no result: Rev-erbA mod, PG9 Ab binder, RAM inhibit, PGE2 EP2 inh, SKN-1 inh)
COc1ccc2[nH]c(=O)c(CN(Cc3nnnn3CC3CCCO3)C3CCCC3)cc2c1 (configuration not stated)	none (no result: Rev-erbA mod, PG9 Ab binder, RAM inhibit, SKN-1 inh)
C=CCn1c(SCC(N)=O)nc2sc3c(c2c1=O)CCC3	none (no result: EP2 modulator, RAM inhibit, PGE2 EP2 inh)
O=C(NCCc1c[nH]c2ccccc12)C(=O)NC1CC1	none (no result: Rev-erbA mod, PG9 Ab binder, RAM inhibit, SKN-1 inh)
COc1ccc(C(=O)NCc2ccc3c(c2)OCO3)cc1S(=O)(=O)N(C)Cc1ccccc1	RAM inhibit 9.6
COc1ccccc1-c1cc(-c2ccc(C)o2)nc(N)c1C#N	none (no result: Rev-erbA mod, PG9 Ab binder, RAM inhibit, SKN-1 inh)
Oc1ccc(N=Nc2nc(-c3ccccc3)c(-c3ccccc3)[nH]2)cc1	RAM inhibit 8.8
CC(C)NC(=O)c1cc(-c2ccc(Cl)cc2Cl)on1	none (no result: Rev-erbA mod, PG9 Ab binder, RAM inhibit, SKN-1 inh)
COc1ccc(/C=N/NC2=NS(=O)(=O)c3ccccc32)cc1	none (no result: EP2 modulator, RAM inhibit, PGE2 EP2 inh)
COc1cc(OC)cc(C(=O)NCc2ccc(-n3cccc3)cc2)c1	RAM inhibit 11.3
COc1ccc(NC(=O)CC(c2ccc(F)cc2)c2ccc(OC(C)C)cc2)cc1 (configuration not stated)	RAM inhibit 9.3
CC1(c2ccccc2)CC(C)(C)N2C(=O)C3(C(C#N)=C(N)Oc4cc(O)ccc43)c3cccc1c32 (configuration not stated)	EP2 modulator 62
CC(C)C(Nc1n[nH]c(=O)[nH]c1=O)C(=O)O (configuration not stated)	none (no result: Rev-erbA mod, PG9 Ab binder, RAM inhibit, SKN-1 inh)
